Data: PubChem BioAssay (NCI)
This is part of a sample that, as a whole, favours compounds with a hit. Of some 79,000 tested, about 15% had one in any assay. Active and inactive are the calls of the source. No stated cut-off is given here; in the data, active means growth inhibition above about 70%; inactive means the rest.

Columns and labels:
[1] = NCI Yeast Anticancer Drug Screen. Data for the rad52 strain (AID 147);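 further: 0% = growth of vehicle-treated control cultures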; conditions: S. cerevisiae rad52 mutant growth inhibition, hits give high values
Summary of the method: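 Here a repair-compromised yeast strain receives each compound; its growth is then quantified and normalised to vehicle-only controls.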

[2] = NCI Yeast Anticancer Drug Screen. Data for the wt1 strain (AID 149);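 further: 0% = growth of vehicle-treated wt1 cultures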; conditions: S. cerevisiae wt1 strain (SPY 50644) growth inhibition, hits give high values
Summary of the method: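 Using yeast strain wt1, compound-induced growth inhibition was determined against vehicle-treated cultures.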

[3] = NCI Yeast Anticancer Drug Screen. Data for the rad50EPP+ strain (AID 151);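 further: 0% = growth of vehicle-treated control cultures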; conditions: S. cerevisiae rad50 mutant strain, hits give high values
Summary of the method: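 Read-out is yeast growth inhibition relative to vehicle; cells used were the rad50EPP+ strain.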

[4] = NCI Yeast Anticancer Drug Screen. Data for the mgt1 strain (AID 153); conditions: S. cerevisiae mgt1 mutant growth inhibition, hits give high values
Summary of the method: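 Measured: inhibition of mgt1 yeast growth by compound, normalized to vehicle-treated cultures.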

[5] = NCI Yeast Anticancer Drug Screen. Data for the rad50 strain (AID 155);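 further: 0% = growth of vehicle-only cultures of the same strain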; conditions: S. cerevisiae rad50 strain growth inhibition, hits give high values
Summary of the method: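 Relative growth inhibition (compound vs vehicle) was measured in yeast with a defined repair-gene alteration.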

[6] = NCI Yeast Anticancer Drug Screen. Data for the mec2-1 strain (AID 157); conditions: S. cerevisiae mec2-1 strain, hits give high values
Summary of the method: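 Using mec2-1 yeast: add compound, measure growth, express inhibition versus vehicle-treated cultures.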

[7] = NCI Yeast Anticancer Drug Screen. Data for the rad14 strain (AID 159);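 further: 0% = growth of vehicle-treated control cultures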; conditions: S. cerevisiae rad14 strain growth inhibition, hits give high values
Summary of the method: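 Screen for anticancer potential: a yeast strain altered in DNA damage repair is grown with compound, and reduced growth is quantified against vehicle controls.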

[8] = NCI Yeast Anticancer Drug Screen. Data for the sgs1 mgt1 strain (AID 161);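 further: 0% = growth of cultures given vehicle only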; conditions: S. cerevisiae sgs1 mgt1 strain, hits give high values
Summary of the method: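 Percent growth inhibition was derived by comparing compound-exposed mutant yeast with vehicle-exposed cultures. The strain carries alterations in DNA damage repair.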

[9] = NCI Yeast Anticancer Drug Screen. Data for the CLN2oe strain (AID 163);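 further: 0% = growth of vehicle-only control cultures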; conditions: S. cerevisiae CLN2oe strain, hits give high values
Summary of the method: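 Whole-cell yeast growth assay. A strain engineered for altered cell-cycle control received compound, and inhibition relative to vehicle-treated cultures was recorded.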

[10] = NCI Yeast Anticancer Drug Screen. Data for the cln2 rad14 strain (AID 165);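 further: 0% = growth equal to vehicle treated cultures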; conditions: S. cerevisiae cln2 rad14 strain, hits give high values
Summary of the method: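 Yeast strain cln2 rad14, bearing defects in cell cycle control and DNA repair, serves as the test system; values reflect growth inhibition compared with vehicle.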

[11] = NCI Yeast Anticancer Drug Screen. Data for the bub3 strain (AID 167); conditions: S. cerevisiae bub3 mutant strain, hits give high values
Summary of the method: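 Screening used yeast with an engineered genetic alteration affecting cell cycle control. Compound-exposed cultures were compared with vehicle cultures, and reduced growth was taken as inhibition.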

[12] = NCI Yeast Anticancer Drug Screen. Data for the wt2 strain (AID 169);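 further: 0% = growth of vehicle-treated yeast cultures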; conditions: S. cerevisiae wt2 strain growth inhibition, hits give high values
Summary of the method: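 Treated yeast vs. vehicle-treated yeast: growth inhibition determined.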

[13] = NCI Yeast Anticancer Drug Screen. Data for the mlh1 strain (AID 171);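 further: 0% = growth of vehicle-treated control cultures of the same strain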; conditions: S. cerevisiae mlh1 strain growth inhibition, hits give high values
Summary of the method: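 A yeast strain with a defined genetic lesion serves as the test organism. Cultures receive compound or vehicle, and growth is measured.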

[14] = NCI Yeast Anticancer Drug Screen. Data for the sgs1 strain (AID 173);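 further: 0% = growth of vehicle-only control cultures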; conditions: S. cerevisiae sgs1 mutant, hits give high values
Summary of the method: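 A genetically defined yeast mutant is incubated with the test compound, and its growth is compared to that of the same strain given vehicle.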

[15] = NCI Yeast Anticancer Drug Screen. Data for the mlh1 rad18 strain (AID 175); conditions: S. cerevisiae mlh1 rad18 strain growth inhibition, hits give high values
Summary of the method: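 Steps: expose repair-defective yeast to compound; measure growth; express inhibition against vehicle-treated controls.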

[16] = NCI Yeast Anticancer Drug Screen. Data for the rad18 strain (AID 177); conditions: S. cerevisiae rad18 mutant growth inhibition, hits give high values
Summary of the method: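 Measured value is growth inhibition of a yeast strain bearing a DNA repair alteration, referenced to vehicle-treated cells.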

[17] = at 5.0 µM (retest, dose inferred, filed as 0.5)
[18] = at 50.0 µM (retest, dose inferred, filed as 5.0)

Measured: growth inhibition

O=C(/N=N/C(=O)Oc1ccccc1)Oc1ccccc1
active: [5]; [18] 96% | [6]; [18] 97% | [15]; [18] 98%
inactive: [1]; at 1.2 µM -49% | [1]; at 3.7 µM -54% | [1]; at 11.0 µM -52% | [1]; at 33.0 µM -38% | [1]; at 100.0 µM 24% | [2]; at 1.2 µM -57% | [2]; at 3.7 µM -51% | [2]; at 11.0 µM -46% | [2]; at 33.0 µM -32% | [2]; at 100.0 µM 37% | [3]; at 1.2 µM -87% | [3]; at 3.7 µM -110% | [3]; at 11.0 µM -106% | [3]; at 33.0 µM -46% | [3]; at 100.0 µM -82% | [4]; at 1.2 µM -61% | [4]; at 3.7 µM -61% | [4]; at 11.0 µM -63% | [4]; at 33.0 µM -29% | [4]; at 100.0 µM 57% | [5]; at 1.2 µM -81% | [5]; at 3.7 µM -66% | [5]; [17] 30% | [5]; at 11.0 µM -107% | [5]; at 33.0 µM -40% | [5]; at 50.0 µM 56.4% | [5]; at 100.0 µM 45% | [6]; at 1.2 µM -97% | [6]; at 3.7 µM -47% | [6]; [17] 53% | [6]; at 11.0 µM -87% | [6]; at 33.0 µM -52% | [6]; at 50.0 µM 8.5% | [6]; at 100.0 µM -16% | [7]; at 1.2 µM -26% | [7]; at 3.7 µM -26% | [7]; at 11.0 µM -10% | [7]; at 33.0 µM -15% | [7]; at 100.0 µM 5% | [8]; [17] -29% | [8]; [18] 39% | [8]; at 50.0 µM 48.6% | [9]; at 1.2 µM 9% | [9]; at 3.7 µM 22% | [9]; at 11.0 µM 16% | [9]; at 33.0 µM 40% | [9]; at 100.0 µM 40% | [10]; [17] 5% | [10]; [18] 59% | [10]; at 50.0 µM 43.6% | [11]; at 1.2 µM -25% | [11]; at 3.7 µM -29% | [11]; [17] 50% | [11]; at 11.0 µM -17% | [11]; at 33.0 µM 2% | [11]; [18] 69% | [11]; at 50.0 µM 55% | [11]; at 100.0 µM 65% | [12]; at 1.2 µM -46% | [12]; at 3.7 µM -48% | [12]; at 11.0 µM -54% | [12]; at 33.0 µM -39% | [12]; at 100.0 µM 48% | [13]; at 1.2 µM -70% | [13]; at 3.7 µM -85% | [13]; at 11.0 µM -78% | [13]; at 33.0 µM -44% | [13]; at 100.0 µM 3% | [14]; at 1.2 µM -78% | [14]; at 3.7 µM -80% | [14]; at 11.0 µM -35% | [14]; at 33.0 µM -27% | [14]; at 100.0 µM 59% | [15]; [17] 44% | [15]; at 50.0 µM 49% | [16]; at 1.2 µM -44% | [16]; at 3.7 µM -72% | [16]; at 11.0 µM -72% | [16]; at 33.0 µM -58% | [16]; at 100.0 µM 45%

CCCCOc1ccc2nc(C)cc(N=[N+]=[N-])c2c1
inactive: [1]; at 1.2 µM 8% | [1]; at 3.7 µM 9% | [1]; at 11.0 µM 14% | [1]; at 33.0 µM 20% | [2]; at 1.2 µM 11% | [2]; at 3.7 µM 10% | [2]; at 11.0 µM 11% | [2]; at 33.0 µM 15% | [2]; at 100.0 µM 69% | [3]; at 1.2 µM -1% | [3]; at 3.7 µM -3% | [3]; at 11.0 µM 0% | [3]; at 33.0 µM 10% | [3]; at 100.0 µM 45% | [4]; at 1.2 µM 6% | [4]; at 3.7 µM 7% | [4]; at 11.0 µM 12% | [4]; at 33.0 µM 32% | [5]; at 1.2 µM 4% | [5]; at 3.7 µM -4% | [5]; [17] 19% | [5]; at 11.0 µM -1% | [5]; at 33.0 µM 33% | [5]; [18] 49% | [5]; at 50.0 µM 19.7% | [6]; at 1.2 µM 11% | [6]; at 3.7 µM 8% | [6]; [17] 7% | [6]; at 11.0 µM 14% | [6]; at 33.0 µM 28% | [6]; [18] -1% | [6]; at 50.0 µM 23.8% | [7]; at 1.2 µM 7% | [7]; at 3.7 µM 5% | [7]; at 11.0 µM 11% | [7]; at 33.0 µM 48% | [8]; [17] 12% | [8]; [18] -13% | [9]; at 1.2 µM 7% | [9]; at 3.7 µM 6% | [9]; at 11.0 µM 12% | [9]; at 33.0 µM 28% | [9]; at 100.0 µM 64% | [10]; [17] 6% | [10]; at 50.0 µM 40.8% | [11]; at 1.2 µM 11% | [11]; at 3.7 µM 9% | [11]; [17] 5% | [11]; at 11.0 µM 12% | [11]; at 33.0 µM 31% | [11]; [18] 33% | [11]; at 50.0 µM 37% | [12]; at 1.2 µM 7% | [12]; at 3.7 µM 6% | [12]; at 11.0 µM 10% | [12]; at 33.0 µM 33% | [13]; at 1.2 µM 7% | [13]; at 3.7 µM 10% | [13]; at 11.0 µM 13% | [13]; at 33.0 µM 38% | [14]; at 1.2 µM 12% | [14]; at 3.7 µM 13% | [14]; at 11.0 µM 15% | [14]; at 33.0 µM 41% | [15]; [17] 8% | [16]; at 1.2 µM 16% | [16]; at 3.7 µM 19% | [16]; at 11.0 µM 23% | [16]; at 33.0 µM 51%
active: [1]; at 100.0 µM 86% | [4]; at 100.0 µM 90% | [5]; at 100.0 µM 92% | [6]; at 100.0 µM 79% | [7]; at 100.0 µM 98% | [8]; at 50.0 µM 91.2% | [10]; [18] 70% | [11]; at 100.0 µM 87% | [12]; at 100.0 µM 93% | [13]; at 100.0 µM 97% | [14]; at 100.0 µM 96% | [15]; [18] 93% | [15]; at 50.0 µM 74.2% | [16]; at 100.0 µM 96%
